Reference: PubChem BioAssay (NCATS)
Results filed as inconclusive are left out. The source made the active and inactive calls. Calls follow the shape of the dose curve; as a rule, active = well fitted inhibition curve with a large enough effect; inconclusive = small, poorly fitted or top-dose-only effect; inactive = flat fitted curve, though single readings scatter.

System: ATS189
Assay: qHTS profiling for inhibitors of Plasmodium falciparum proliferation (AID 504749); also: nearly all actives have a fitted effect of over 60% in size;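 as to activity, negative = inhibition: 0% = DMSO vehicle and full inhibition = artemisinin control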
Conditions: P. falciparum in erythrocytes, SYBR Green DNA, 72 h; series mostly up to 28.7 µM; activity, negative = inhibition: at the top concentration
Method in brief: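 Infected RBCs, 0.3% parasitemia/2.5% Hct final; cpd 72 h, 37 C, 5% CO2; lysis buffer with saponin/triton/SYBR Green I, o/n RT dark; FI 485/535; norm. to artemisinin (0.29 uM) and DMSO.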
Potency is read from the fitted curve at half-maximal effect.

Structure (SMILES) | activity, negative = inhibition | Potency
S=P(N1CC1)(N1CC1)N1CC1 | -0.146% (inactive) | –
COc1cc([C@@H]2c3cc4c(cc3[C@H](O)[C@H]3COC(=O)[C@H]23)OCO4)cc(OC)c1OC | – | 3.55 µM (active)
COc1ccc(-c2ccc3cc(C(=O)O)ccc3c2)cc1C12CC3CC(CC(C3)C1)C2 | 14% (inactive) | –
COC(=O)Nc1nc2ccc(C(=O)c3ccccc3)cc2[nH]1 | 10.6% [at 12.8 µM] (inactive) | –
COc1ccc2cc3[n+](cc2c1OC)CCc1cc2c(cc1-3)OCO2 | – | 1.41 µM (active)
CNNCc1ccc(C(=O)NC(C)C)cc1 | 5.93% (inactive) | –
N=C(N)c1ccc(OCCCCCOc2ccc(C(=N)N)cc2)cc1 | – | 1.41 µM (active)
Oc1c(Cl)cc(Cl)c2cccnc12 | – | 8.91 µM (active)
CCc1cc(C(N)=S)ccn1 | 4.96% (inactive) | –
COc1cc2c(Nc3ccc(Br)cc3F)ncnc2cc1OCC1CCN(C)CC1 | – | 5.01 µM (active)
COC(=O)Nc1nc2ccc(Sc3ccccc3)cc2[nH]1 | -0.311% [at 12.8 µM] (inactive) | –
C1CCC(C(CC2CCCCN2)C2CCCCC2)CC1 (stereo not drawn) | – | 11.2 µM (active)
CC(C)Cn1cnc2c(N)nc3ccccc3c21 | -0.973% (inactive) | –
CCCc1nc(C)c2c(=O)[nH]c(-c3cc(S(=O)(=O)N4CCN(CC)CC4)ccc3OCC)nn12 | -6.56% (inactive) | –
CC(C)(Sc1cc(C(C)(C)C)c(O)c(C(C)(C)C)c1)Sc1cc(C(C)(C)C)c(O)c(C(C)(C)C)c1 | -0.599% [at 12.8 µM] (inactive) | –
COc1cc(NCc2ccc3nc(N)nc(N)c3c2C)cc(OC)c1OC | – | 0.282 µM (active)
Cc1nnc(NS(=O)(=O)c2ccc(N)cc2)s1 | 2.52% (inactive) | –
Nc1nc(N)c2nc(CNc3ccc(C(=O)NC(CCC(=O)O)C(=O)O)cc3)cnc2n1 (stereo not drawn) | 2.17% (inactive) | –
